ChEMBL document CHEMBL4513141, “CO-ADD screening of NIH (USA) - Clinical Collection” (2021)
Entries with a potency or affinity are not part of this list.

What follows are compounds tested on Cryptococcus neoformans. Conditions: Concentration 20 uM; ASSAY_TEST Inhibition of Fungal Growth; detection method Resazurin; Absorption (OD600-OD570); plate type 384well; NBS; CORNING #3640.

Row | Structure (SMILES) | Inhibition
1 | CC(=O)SCC(Cc1ccccc1)C(=O)NCC(=O)OCc1ccccc1 (centres undefined) [RACECADOTRIL] | -6.78%
2 | Cl.O.O=C1N(c2ccccc2)c2ccccc2C1(Cc1ccncc1)Cc1ccncc1 | -6.67%
3 | CC(COc1ccccc1)NC(C)C(O)c1ccc(O)cc1.Cl (centres undefined) [ISOXSUPRINE HYDROCHLORIDE] | -2.3%
4 | C=C(CC)C(=O)c1ccc(OCC(=O)O)c(Cl)c1Cl [ETHACRYNIC ACID] | -8.91%
5 | NC(=O)N1c2ccccc2C=Cc2ccccc21 [CARBAMAZEPINE] | -2.39%
6 | Cc1cccc(C)c1OCC(C)N.Cl (centres undefined) [MEXILETINE HYDROCHLORIDE] | -0.12%
7 | CC12CCC(=O)C=C1CCC1C2CCC2(C)C1CCC2(O)C(=O)CO (centres undefined) | -0.13%
8 | O=C1Nc2ccc(Cl)cc2[C@@](C#CC2CC2)(C(F)(F)F)O1 [EFAVIRENZ] | -5.8%
9 | COc1cc2nc(N3CCN(C(=O)C4COc5ccccc5O4)CC3)nc(N)c2cc1OC (centres undefined) [DOXAZOSIN] | 2.35%
10 | CC(=O)OCC(=O)[C@@]1(O)CC[C@H]2[C@@H]3C[C@H](C)C4=CC(=O)C=C[C@]4(C)[C@H]3[C@@H](O)C[C@@]21C [METHYLPREDNISOLONE ACETATE] | -0.41%
11 | CC(C)[N+]1(C)C2CCC1CC(OC(=O)C(CO)c1ccccc1)C2.[Br-] (centres undefined) | -6.11%
12 | Cc1ncc([N+](=O)[O-])n1CCO [METRONIDAZOLE] | -8.47%
13 | CCCNC(C)C(=O)Nc1ccccc1C.Cl (centres undefined) [PRILOCAINE HYDROCHLORIDE] | -8.37%
14 | NC(N)=Nc1nc(CSCC/C(N)=N/S(N)(=O)=O)cs1 [FAMOTIDINE] | -2.8%
15 | CCc1ccc(CCOc2ccc(CC3SC(=O)NC3=O)cc2)nc1.Cl (centres undefined) [PIOGLITAZONE HYDROCHLORIDE] | -2.27%
16 | CC(C[N+](C)(C)C)OC(N)=O.[Cl-] (centres undefined) [BETHANECHOL CHLORIDE] | 0.14%
17 | O=C(O)c1cccnc1 [NIACIN] | -3.83%

Row | Structure (SMILES) | Inhibition
18 | CCOc1cc(CC(=O)N[C@@H](CC(C)C)c2ccccc2N2CCCCC2)ccc1C(=O)O [REPAGLINIDE] | -6.91%
19 | C=C1/C(=C\C=C2/CCC[C@]3(C)[C@@H]([C@H](C)CCCC(C)(C)O)CC[C@@H]23)C[C@@H](O)C[C@@H]1O [CALCITRIOL] | -8.66%
20 | CCS(=O)(=O)CCn1c([N+](=O)[O-])cnc1C [TINIDAZOLE] | -11.27%
21 | CC(C)c1ccc2c(c1)c(SC(C)(C)C)c(CC(C)(C)C(=O)O)n2Cc1ccc(Cl)cc1 | -9.17%
22 | COc1cc2c(cc1OC)C(=O)C(CC1CCN(Cc3ccccc3)CC1)C2.Cl (centres undefined) [DONEPEZIL HYDROCHLORIDE] | -7.79%
23 | COc1cc(OC)c(C(=O)CCCN2CCCC2)c(OC)c1.Cl | -6.77%
24 | CC(=O)OCC(=O)C12OC3(CCCC3)OC1CC1C3CCC4=CC(=O)C=CC4(C)C3(F)C(O)CC12C (centres undefined) | 1.74%
25 | Cl.Clc1cccc(Cl)c1NC1=NCCN1 [CLONIDINE HYDROCHLORIDE] | -10.31%
26 | Cl.Nc1c2c(nc3ccccc13)CCCC2 [TACRINE HYDROCHLORIDE] | -5.28%
27 | N[C@@H]1CONC1=O [CYCLOSERINE] | -5.65%
28 | C[C@@H](O)[C@H]1C(=O)N2C(C(=O)O)=C(S[C@@H]3CN[C@H](C(=O)N(C)C)C3)[C@H](C)[C@H]12 [MEROPENEM] | 2.76%
29 | Cc1cccc(C)c1NC(=O)C1CCCCN1C.Cl (centres undefined) [MEPIVACAINE HYDROCHLORIDE] | -0.84%
30 | Nc1nc(=O)c2nc(CNc3ccc(C(=O)N[C@@H](CCC(=O)O)C(=O)O)cc3)cnc2[nH]1 [FOLIC ACID] | -7.28%
31 | COc1c2occc2cc2ccc(=O)oc12 [METHOXSALEN] | -0.09%
32 | Cc1ncc([N+](=O)[O-])n1CC(O)CCl (centres undefined) [ORNIDAZOLE] | -1.25%
33 | COc1ccccc1N1CCN(CCCNc2cc(=O)n(C)c(=O)n2C)CC1.Cl [URAPIDIL HYDROCHLORIDE] | -6.92%
34 | Cl.O=C(NCC1CCCCN1)c1cc(OCC(F)(F)F)ccc1OCC(F)(F)F (centres undefined) | -9.22%
